Sampled rows, rich in hits. Any-hit rate of the full collection: about 1.1%.
MMP13 inh: inhibitors of human MMP13; P45452; AID 570; inhibition, % at 4 µM; MMP-13 fTHP FRET cleavage, Mca fluorescence; 0.07% of 65,000 active;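 active = inhibition above the mean of compound-free control plate wells plus 3 SD, cut at about 14% in these data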;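 note: 0% = DMSO wells and 100% = wells with reference MMP-13 inhibitor after basal subtraction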
CD11b adhes enh: increases human CD11b/CD18 adhesion to fibrinogen. 0.07% of 93,000 active. activation, % at 10 µM. K562 CD11b/CD18 adhesion to fibrinogen, ATPlite luminescence. P05107+P11215;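 active = 10 µM primary screen giving 50% or more activity, confirmed by 40% or more on retest at that dose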
Mac1 fbg inh: CD11b/CD18-fibrinogen binding inhibition. P05107+P11215. K562 CD11b/CD18 adhesion to fibrinogen, ATPlite luminescence; Mn2+ added to activate the integrin. inhibition, % at 10 µM. 0.54% of 93,000 active. AID 1497;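 active = primary inhibition of 50% or more at 10 µM, then 40% or more on retest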
FAK blocker: inhibitors of human focal adhesion kinase | Q05397 | biochemical FAK kinase activity assay | inhibition, %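 (tested at 7 µM)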 | 0.84% of 97,000 active | AID 727;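 note: 0% = DMSO and 100% = reference compound high control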
FAK inh confirm: confirmation of human focal adhesion kinase (FAK) inhibitors; 28% of 750 active; shares compounds with FAK blocker; FAK kinase biochemical inhibition assay; inhibition, % at 7 µM
Starred values were filed as active, the others as inactive; i = inactive; nt = not tested or not shown. Cut-off read from the data, not from the text of the source, unless noted: active = inhibition above about 19%; inactive = the rest.

SMILES	MMP13 inh	CD11b adhes enh	Mac1 fbg inh	FAK blocker	FAK inh confirm
CN1CCN(C(=O)CN(CCc2ccccc2)S(C)(=O)=O)CC1	nt	0	-27	-2	nt
O=C(O)CC(Cc1ccc(Cl)cc1)C(=O)NCc1ccccc1 (stereo not drawn)	nt	3	4	nt	nt
CCC(C)C(NS(=O)(=O)c1ccc(C)cc1)C(=O)NCCN1CCOCC1 (stereo not drawn)	4	nt	nt	nt	nt
O=C(CC1Sc2ccccc2NC1=O)OC(C(=O)NCCc1ccccc1)c1cccnc1 (stereo not drawn)	nt	nt	nt	33*	2
CCc1ccc2nc(SCC(=O)N(CC)CC)c(C#N)cc2c1	-5	-2	-11	41*	27*
CCOC(=O)C1=C(c2ccccc2)OC(N)=C(C#N)C1c1cccs1 (stereo not drawn)	nt	-1	8	26*	20*
O=C1CCCc2c1[nH]c1ccccc21	0	-5	-5	6	nt
COc1ccc(C2CC(=O)C(C=NCCN3CCOCC3)=C(O)C2)cc1 (stereo not drawn)	3	3	25	-5	nt
CSc1nnc(COc2ccc(C)cc2)n1N	nt	nt	nt	37*	nt
CC1=CC(C)(C)N(S(=O)(=O)c2ccc(F)cc2)c2ccccc21	nt	-1	19	0	nt
COC(=O)c1sccc1-c1ccc(C(=O)Nc2cccc(Cl)c2)o1	nt	nt	nt	26*	7
CC1(C)Cc2c(sc3nn[nH]c(=O)c23)CO1	-5	-3	-4	1	nt
O=c1[nH]nnc2sc3c(c12)CCCC3	2	nt	nt	27*	13
O=C(O)C1CCCN1c1ncnc2ccccc12 (stereo not drawn)	1	0	-3	-2	nt
CCCSc1nc(C)c(-c2csc(C(C#N)=C3CCCC3)n2)cc1C#N	0	-5	31	28*	2
Cc1cc(C)n2c(SC/C(O)=C(\C#N)c3nc4ccccc4[nH]3)nnc2n1	-4	27	-3	22*	2
COc1ccc(NC(=S)NC(NC(=O)c2ccccc2Cl)C(Cl)(Cl)Cl)c([N+](=O)[O-])c1 (stereo not drawn)	nt	6	14	5	nt
COc1ccc(C(=O)CSc2nc(C)cc(=O)[nH]2)cc1	-10	4	-9	nt	nt
CCOc1ccc2nc(SCC#N)c(C#N)cc2c1	-5	-4	-18	20*	0
CCOC(=O)CSc1nc(-c2cccs2)nc2c1c(=O)n(C)c(=O)n2C	-1	nt	nt	nt	nt
Cc1ccc2c(c1)NC(=O)c1cccnc1N2	nt	nt	nt	12	nt
Cc1nc(N2CCN(C(=O)c3ccco3)CC2)c2c3c(sc2n1)CCC3	-3	-2	11	nt	nt
CC(C)(C)C(=O)c1sc(Nc2ccccc2)nc1N	6	1	-40	32*	19
O=c1cc(-c2cccc3ccccc23)[nH][nH]1	0	nt	nt	23*	0
CC1CCCCN1Cc1nc2c(c(=O)n(C)c(=O)n2C)n1Cc1cccc2ccccc12 (stereo not drawn)	-2	nt	nt	nt	nt
SMILES	MMP13 inh	CD11b adhes enh	Mac1 fbg inh	FAK blocker	FAK inh confirm
CCOc1cc(CNCc2ccncc2)cc(Br)c1OCc1ccccc1F	nt	-7	89*	5	nt
CCOC(=O)c1[nH]c2ccc(Br)cc2c1NC(=O)CCN1CCC(C)CC1	nt	4	-12	-1	nt
O=C(c1ccccc1)C1C(=O)c2ccccc2C1=O	2	-3	8	-3	nt
CN1C(=O)c2cccc3c(S(=O)(=O)Nc4ccccn4)ccc1c23	4	nt	nt	10	nt
CCC(C)C(NS(=O)(=O)c1ccc(C)cc1)C(=O)Oc1ccc2c3c(c(=O)oc2c1)CCC3 (stereo not drawn)	nt	1	-10	0	nt
C=CCNc1nc2c(c(=O)n(C)c(=O)n2C)n1CCCCCC	-6	-4	68*	-5	nt
Cc1cc(C)c2oc(-c3cccc(NC(=O)c4ccc(F)cc4)c3)nc2c1	nt	-4	-2	0	nt
CN1C(=O)c2cccc3c(S(=O)(=O)NCc4ccco4)ccc1c23	-22	0	-18	36*	21*
COc1nnc(-c2ccc(N3CCCCC3)c(NC(C)=O)c2)c2ccccc12	nt	6	-6	20*	19*
CCOC(=O)c1sc(N2C(=O)C(O)=C(C(=O)c3ccco3)C2c2ccccc2)nc1C (stereo not drawn)	4	nt	nt	-3	nt
CN1CCN(c2cc(N3CCc4ccccc4C3)c(F)cc2[N+](=O)[O-])CC1	nt	1	26	nt	nt
CCCCOC(=O)Cn1c(=N)n(CCN2CCOCC2)c2ccccc21	2	nt	nt	0	nt
CC1(C)CC(=O)C/C(=N/NC(=O)CCCOc2ccc(Cl)cc2Cl)C1	nt	nt	nt	-2	nt
CCCCCCc1cc2cc(-c3nnc(-c4ccccc4OC)o3)c(=O)oc2cc1O	nt	2	87	2	nt
CN(C)c1cc2c(c(N(C)C)c1)C(=O)c1ccccc1C2=O	nt	1	-12	49*	24*
CC(C)(CS(=O)(=O)[O-])NC(=O)CC[N+](C)(C)CCO	nt	2	-1	28*	6
N=c1n(CCN2CCOCC2)c2ccccc2n1CC(=O)c1ccc(Cl)c(Cl)c1	-5	1	23	95*	-2
COc1cc(C(=O)O/N=C2/C=C(C)C(=O)C=C2C)cc(OC)c1OC	nt	-2	6	nt	nt
Cc1n[nH]c(C)c1-c1nc2ccccc2[nH]1	-4	nt	nt	24*	6
O=C1CCCC2=C1C1(CCCCC1)N=C(Nc1nc3ccccc3s1)N2	4	-3	-12	0	nt
C=CCNC(=O)c1onc(CSc2ccc(F)cc2)c1C(=O)O	nt	nt	nt	1	nt
CC(C)(C)n1ncc2c(=O)n(Cc3ccc(Cl)cc3Cl)cnc21	-4	5	50*	-2	nt
CC(C)Cn1[nH]c2c3c(ccc2c1=O)C(=O)c1ccccc1C3=O	nt	nt	nt	27*	6
CC1CCCC(NC(=O)Cn2cc3c(n2)CCCCC3)C1C (stereo not drawn)	6	-1	-1	0	nt
O=C(COc1ccc(Cl)cc1Cl)Nc1c(-c2cccs2)nc2ccccn12	nt	3	-3	nt	nt
SMILES	MMP13 inh	CD11b adhes enh	Mac1 fbg inh	FAK blocker	FAK inh confirm
Cc1ccc(C)c(CS(=O)(=O)c2cn(CC(=O)N3CCCCC3)c3ccccc23)c1	nt	4	16	nt	nt
N#Cc1cccc(NC(=O)CSc2ccc3c4c(cccc24)C(=O)c2ccccc2-3)c1	nt	62	-2	27*	22*
CC(=O)Nc1nc(=S)ss1	1	-3	9	-2	nt
CCCOc1ccc(-c2csc(NC(=O)CN3C(=O)CCC3=O)n2)cc1	nt	16	14	nt	nt
c1nc(N2CCOCC2)c2c3c(sc2n1)CCCC3	2	-3	-7	28*	-1
O=C1CC(NCc2cccs2)C(=O)N1c1ccc(Cl)cc1 (stereo not drawn)	nt	-2	66*	-1	nt
Nc1ccc(-n2cnc3cc([N+](=O)[O-])ccc32)cc1	nt	-3	-8	26*	14
CN1/C(=N\O)c2cccc3cccc1c23	-3	-3	-1	21*	8

High-throughput results from PubChem BioAssay.
